# From PubChem BioAssay
# The list is not random: actives were taken first. Their share in the collection is about 2.7%.
# PAX8 reporter = PAX8 transcriptional activity inhibition | RMG-I TPO-luciferase reporter, SteadyGlo, 24 h | inhibition, % at 12.6 µM | 360,000 compounds, 1.2% hits | AID 652154;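 active = mean replicate inhibition at least 60% with every replicate also reaching 60%; inconclusive = only one of the two criteria is met; inactive = mean below 60% and not all replicates reaching 60%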;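 also: luciferase light reporting Pax8 driven TPO promoter activity; plate controls were median of neutral control wells for no effect and mitoxantrone controls for full effect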
# HIV Env fusion = HIV envelope-mediated fusion inhibition. inhibition, % at 12.3 µM. 360,000 compounds, 1.1% hits. HeLa-JRFL Env/CEM21 cell fusion, luciferase;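 active = mean replicate inhibition score of at least 50 and every replicate individually at or above 50; inconclusive = only one of the two criteria met; inactive = mean below 50 and not all replicates reaching 50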;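 also: 0% = plate neutral controls and 100% = maraviroc near 300 nM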
# CFTR F508del cor = CFTR F508del correction in bronchial cells; CFBE cells, YFP halide quenching; stimulated with forskolin plus potentiator P3; % fluorescence drop versus neutral controls; activity (quench increase), % at 7.58 µM; 350,000 compounds, 0.36% hits; AID 720511;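 active = mean added fluorescence quench of at least 8% versus neutral control, with both replicates also reaching 8%; inconclusive = only one of the mean or replicate conditions met; inactive = mean below 8% and not both replicates reaching 8%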;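 also: cells transiently co-express mutant CFTR-F508del with the halide-sensitive YFP; corrector assay measuring rescue of mutant channel to the surface after 24 h compound exposure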
# INS-1E GSIS act = primary screen for activators of insulin secretion dependent on glucose, INS-1E cells, GLuc reporter luminescence. AID 743287. INS-1E GLuc reporter insulin secretion, 2-3 h. 370,000 compounds, 0.61% hits. activation, % at 16.6 µM;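 active = lowest replicate activation of at least 40%, so every replicate reaches that level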;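 also: 0% = median of neutral control wells and 100% = median of IBMX positive control wells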
# EWS-Fli block = inhibitors of EWS/Fli oncoprotein transcriptional activity; A673 NR0B1-luciferase reporter, viability-normalised; inhibition, % at 12.6 µM; 350,000 compounds, 0.67% hits; AID 651661;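 active = mean inhibition of at least 50% after viability correction, with every replicate also passing that limit; inconclusive = mean reaches 50% but only one of two replicates passes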;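 also: firefly luciferase signal divided by Alamar Blue viability fluorescence both relative to DMSO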
# PGC1a acetyl inh = lowers PGC1a acetylation signal in U2OS cells; AlphaScreen anti-acetyl-lysine; with virally co-expressed GCN5 acetyltransferase; inhibition, % at 15.6 µM; 350,000 compounds, 0.17% hits;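 active = every replicate shows inhibition of at least 40%; inconclusive = mean inhibition at least 40% but some replicate below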;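 also: 0% = neutral control wells and 100% = positive control wells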
# An asterisk follows results filed as active; ? = inconclusive; / = no result given; [ ] = another dose, or the depositor's remark.
SMILES,PAX8 reporter,HIV Env fusion,CFTR F508del cor,INS-1E GSIS act,EWS-Fli block,PGC1a acetyl inh
N#Cc1ccc(-c2ccc3c(c2)[C@@H]2[C@@H](CCN2C(=O)C2CCCC2)[C@@H](CO)N3)cc1,/,/,1,41*,-2,/
CN1C(=O)c2cc(NS(=O)(=O)c3ccc(F)cc3)ccc2OC[C@H]2O[C@@H](CC(=O)O)CC[C@@H]21,-7,-10[16.7 µM],0,5,-5,-1
O=C(Nc1ccc(Br)cn1)c1cccc2ccccc12,-12,-343,14*,-3,48,3
O=C(Nc1cc(F)ccc1F)N[C@H]1CC[C@H](CCn2cc(C3CCCC3)nn2)O[C@H]1CO,13,/,1,-15,/,-12
CO[C@@H]1CN(C)C(=O)c2cc(NC(C)=O)ccc2OC[C@H](C)N(C(=O)c2cnccn2)C[C@@H]1C,-12,?,2,7,10,0
CO[C@@H]1CN(C)C(=O)c2ccc(NC(=O)C3CC3)cc2OC[C@@H](C)N(CCc2ccccc2)C[C@@H]1C,-7,13[16.7 µM],2,-11,3,2
COc1ccc(NC(=O)Nc2ccc3c(c2)C(=O)N([C@@H](C)CO)C[C@@H](C)[C@@H](CN(C)Cc2ccc(C(F)(F)F)cc2)OCCCC[C@@H](C)O3)cc1,84*,28[16.7 µM],-6,-28,-1,-7
COC(=O)COc1ccc(-c2nccc(-c3ccc(Br)cc3)n2)cc1,0,0,-4,-20,18,/
C[C@@H]1CCCCO[C@H](CN(C)C(=O)c2ccccc2)[C@@H](C)CN([C@@H](C)CO)C(=O)c2cc(NC(=O)Nc3ccc(C(F)(F)F)cc3)ccc2O1,94*,?,3,3,-7,4
CC(=O)N(C)C[C@@H]1Oc2c(N)cccc2C(=O)N(C)C[C@@H]1C,/,/,/,27,/,/
Cc1[nH]n(-c2ccc(Cl)cc2)c(=O)c1C=NC12CN3CN(CN(C3)C1)C2,81*,/,0,-10,7,/
COC(=O)C1=C(SC)N(c2ccccc2)C(c2ccccc2)CC1=O (configuration not stated),91*,/,1,4,7,/
O=C1NC[C@@H](CCCCN2C[C@H](Cc3ccc(O)cc3)N(Cc3ccccc3)C(=O)C2=O)N(CCc2ccc(O)cc2)C1=O,-5,57*,1,4,-10,/
Cc1sc2ncnc(SCC(=O)N3CCC(c4noc5ccc(F)cc45)CC3)c2c1C,/,-21,/,-21,/,1
Cc1ccc(S(=O)(=O)NC(CC(=O)N2CCOCC2)c2ccco2)cc1 (configuration not stated),/,/,/,6,/,13
COC(=O)c1ccc(NC(=O)c2cccc(N3C(=O)C4C5C=CC(C6CC56)C4C3=O)c2)cc1 (configuration not stated),1,64*,-1,-5,/,/
COc1ccc(S(=O)(=O)Nc2ccc3c(c2)C(=O)N([C@H](C)CO)C[C@H](C)[C@@H](CN(C)S(=O)(=O)c2ccc(F)cc2)OCCCC[C@H](C)O3)cc1,76*,7[16.7 µM],1,3,-5,-5
COc1ccc(S(=O)(=O)N(C)C[C@@H]2Oc3ccc(NS(=O)(=O)c4cn(C)cn4)cc3CC(=O)N([C@@H](C)CO)C[C@@H]2C)cc1,-10,-10[16.7 µM],-2,10,-15,3
COc1cccc(NC(=O)Nc2cccc(C(=O)O)c2)c1,80*,71*,-3,2,75*,-10
CC(C)Cn1c([N+](=O)[O-])nc2c1c(=O)[nH]c(=O)n2C,78*,5,2,10,20,4
CC(C)(O)C#Cc1ccc([C@@H]2[C@@H](CO)N3CCCCN(C(=O)c4ccncc4)C[C@H]23)cc1,-1,/,-1,11,-12,8
Cc1ccc(CC2(OCCN(C)C)CCC(C(C)(C)C)CC2)cc1 (configuration not stated),/,7,3,750*,39,/
C=C1CC(Cn2cc(Br)c(=O)[nH]c2=O)(c2ccc(-c3ccccc3)cc2)OC1=O (configuration not stated),99*,42,-1,/,53*,/
COc1ccccc1CN1C[C@H](C)[C@@H](OC)CN(C)C(=O)c2ccc(NC(C)=O)cc2OC[C@@H]1C,-4,-1[16.7 µM],-1,1,7,-8
CN(Cc1ccccc1)C(=O)c1ccc(Nc2nc(C(N)Cc3ccc(C(F)(F)F)cc3)cs2)nc1 (configuration not stated),87*,1,3,12,34,/
SMILES,PAX8 reporter,HIV Env fusion,CFTR F508del cor,INS-1E GSIS act,EWS-Fli block,PGC1a acetyl inh
CCCn1c(C)cc(C(=O)COc2ccc(C)nc2[N+](=O)[O-])c1C,-12,-5,/,/,1,/
CSc1ccc(CN(C)C(=O)c2cccc(S(=O)(=O)N3CCN(Cc4ccccc4)CC3)c2)cc1,21,69*,-5,-45,28,/
C[C@H](CO)N1C[C@H](C)[C@H](CN(C)S(=O)(=O)c2ccccc2)Oc2ncc(/C=C/c3ccccc3)cc2C1=O,/,74*[16.7 µM],1,4,12,5
COC(=O)c1ccc2nc(NC(=O)C(C)(C)C)sc2c1,13,-47,2,-24,54*,1
COC(=O)C[C@@H]1C=C[C@H](NC(=O)c2ccccc2)[C@H](CO)O1,-4,-15[16.7 µM],4,5,-4,4
CC(C)[C@H](CO)NC(=O)[C@H]1O[C@@H](n2ccc(N)nc2=O)[C@H](O)[C@@H]1O,-14,16,-3,0,1,-1
CC(C)(C)NC(=O)c1ccc(Sc2ccccc2)c([N+](=O)[O-])c1,/,/,/,7,/,81*
CCOC(=O)C1(Cc2ccc(OC)cc2)CCN(C(=O)CN2CCOC2=O)CC1,-18,-11,5,0,-53,10
CCCC(=O)Nc1ccc2c(c1)OC[C@@H](C)N(C(=O)CC1CC1)C[C@H](C)[C@H](OC)CN(C)C2=O,-1,-1[16.7 µM],3,7,1,-2
COc1ccc([Si](C)(C)[C@H]2[C@H](CCO)O[C@@]3(C(=O)N(Cc4cccc(NC(C)=O)c4)c4ccccc43)[C@@H]2C)cc1,?,-4[16.7 µM],3,/,21,-30
Cc1ccc2cc(C#N)c(NCCNC(=O)C3CCC3)nc2c1C,/,106*,/,/,/,-4
